Assay results reported in the supplement of paper PMC7156485.
Values without a mark were called inactive.

System: HCC1569
Assay: H1.0 immunofluorescence intensity relative to DMSO (% of DMSO); higher = stronger H1.0 induction, active = 140 or more
Details: concentration: 10 µM; 24 h
Summary of the method: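 In 384-well plates holding 800 HCC1569 or TDF cells per well in RPMI with 10% FBS, compounds were tested at 10 µM for 24 h at 37 °C in triplicate. Fixation used 3.7% formaldehyde. Staining used a rabbit anti-H1.0 antibody with an AlexaFluor 647 secondary, plus DAPI. Each value, H1.0 nuclear intensity or cell number, is a median of replicates shown as percent of the plate control, and HCC1569 values were smoothed for positional effects.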
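Further: TDF is a line of transformed human dermal fibroblasts of mesenchymal origin.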

SMILES | H1.0 immunofluorescence intensity
C#C[C@]1(O)CC[C@H]2[C@@H]3CC[C@H]4Cc5nc6nc7ccccc7n6cc5C[C@]4(C)[C@H]3CC[C@@]21C | 145 (active)
Cl.O=C1CCC2(O)C3Cc4ccc(O)c5c4C2(CCN3CC2CC2)C1O5 (stereo not drawn) [Naltrexone.HCl] | 99.8
CCCCCCCCCCCCCC(=O)OC1C(C)C2(O)C(C=C(CO)CC3(O)C(=O)C(C)=CC32)C2C(C)(C)C12OC(C)=O (stereo not drawn) [Phorbol 12-myristate 13-acetate] | 125
CN(C)C(=O)C(CCN1CCC(O)(c2ccc(Cl)cc2)CC1)(c1ccccc1)c1ccccc1.Cl [Loperamide hydrochloride] | 122
CC1(CO)C(O)CCC2(C)C1CCC1CC3CC12CCC3(O)CO (stereo not drawn) [Aphidicolin] | 95.2
CCCCCC=CCC=CCC=CCC=CCCCCCC(=O)NCCO [Anandamide (22:4,n-6)] | 98.3
COc1cc(CC(C)N)c(OC)cc1I.Cl (racemic) | 88.9
CCC=CCC(C=CC=CCC=CCC=CCCCC(=O)O)OO (stereo not drawn) | 102
